Measurements published in PubChem BioAssay.
Active and inactive are the calls of the source.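 Rule for the calls, unless noted: active = compound that reduces growth-factor-driven endothelial tube area in a mixed cell culture, no cutoff stated; inactive = the rest.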

Tests used:
[1] = Wnt pathway potentiators raising nuclear beta-catenin – imaging, WNT3A-conditioned medium, mouse C2C12, NPC library, primary screen (AID 1117326; in the data active = nuclear beta-catenin stimulation mostly above about 4.2%, no sharp cut-off; inactive = mostly below about 10%; note: reference of the scale not given here); conditions: stronger effect = higher value
[2] = stimulators of insulin release from INS-1E, primary screen, cell-based, 5 mM glucose, NPC library (AID 1117329;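 active = compound raises insulin release from rat beta cells at 5 mM glucose, no numeric limit stated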; note: reference of the scale not given here); conditions: rat INS-1E insulin secretion, at 10 µM, stronger effect = higher value
[3] = growth inhibition of GSK3B-pretreated HCT116 cells – cell-based, CellTiter-Glo, 0.2 to 20 µM (AID 1117336;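 active = compounds lowering colon cancer cell viability after pretreatment blocking the GSK3B kinase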); conditions: HCT116 viability after GSK3B inhibitor, at 20 µM, stronger effect = higher value
[4] = inhibition of endothelial tube formation, primary screen, imaging, VEGF stimulated, CD31 staining, tube area, NPC library (AID 1117340); conditions: VEGF-stimulated ADSC/ECFC co-culture, at 10 µM, stronger effect = higher value
[5] = GLP1 release stimulators, primary, NCI-H716, NPC library (AID 1117341;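 active = compound raises GLP1 secretion from the human gut endocrine cells, with no numeric limit stated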; note: reference of the scale not given here); conditions: NCI-H716 cells, at 10 µM, stronger effect = higher value
[6] = HCT116 colon cancer cell growth inhibition, primary screen, CellTiter-Glo luminescence, NPC library (AID 1117342;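 active = compounds that lower survival of HCT116 colon cancer cells in the luminescence readout, no numeric limit stated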); conditions: at 20 µM (top of the series)
[7] = reduced SW480 viability measured with CellTiter-Glo, NPC library, primary (AID 1117343;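 active = compounds that lower viability of the colon cancer cells in the luminescence readout, with no numeric limit stated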); conditions: CellTiter-Glo luminescence; at 20 µM (top of the series)
[8] = NPC library primary testing for decreased DLD-1 cell viability via CellTiter-Glo (AID 1117346;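 active = compounds that lower survival of DLD-1 colon cancer cells in the luminescence readout, no cutoff given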); conditions: DLD-1 viability, CellTiter-Glo luminescence; at 20 µM (top of the series)

CC1(C)OC[C@@H]2O[C@@]3(C(=O)O)OC(C)(C)O[C@H]3[C@@H]2O1
-0.3%: nuclear beta-catenin stimulation ([1]; stimulation, at 2 µM)
inactive: nuclear beta-catenin stimulation ([1]; at 10 µM) -1.7% | insulin secretion stimulation [2] 4.8% | viability decrease [3] -3% | tube area decrease [4] -12.4% | GLP1 secretion stimulation [5] -3.6% | inhibition of viability [6] -1.6% | viability decrease (inhibition) [7] 26.9% | viability decrease (inhibition) [8] 0.3%

CC[N+]1(CC)CCC(=C(c2ccccc2)c2ccccc2)C1C (stereo not given)
-2.2%: nuclear beta-catenin stimulation ([1]; stimulation, at 2 µM)
inactive: nuclear beta-catenin stimulation ([1]; at 10 µM) -1.3% | insulin secretion stimulation [2] 1.7% | viability decrease [3] -4.6% | tube area decrease [4] -9.4% | GLP1 secretion stimulation [5] 3.8% | inhibition of viability [6] 22.7% | viability decrease (inhibition) [7] 1.6% | viability decrease (inhibition) [8] 34.6%

CN(C)c1cc(NC(=O)CNC(C)(C)C)c(O)c2c1C[C@@H]1C[C@H]3[C@H](N(C)C)C(=O)C(C(N)=O)=C(O)[C@@]3(O)C(=O)C1=C2O
-1.4%: nuclear beta-catenin stimulation ([1]; stimulation, at 2 µM)
inactive: nuclear beta-catenin stimulation ([1]; at 10 µM) -0.8% | insulin secretion stimulation [2] -0.5% | tube area decrease [4] -8.6% | GLP1 secretion stimulation [5] 3.4%
active: viability decrease [3] 70% | inhibition of viability [6] 59.6% | viability decrease (inhibition) [7] 72% | viability decrease (inhibition) [8] 58.1%

COc1ccccc1N1CCN(CC(O)COc2cc(OC)c(OC)c(OC)c2)CC1 (stereo not given)
inactive: nuclear beta-catenin stimulation ([1]; at 10 µM) 0.2% | insulin secretion stimulation [2] 1.5% | viability decrease [3] 16.1% | GLP1 secretion stimulation [5] 4.5% | inhibition of viability [6] 20.9% | viability decrease (inhibition) [7] -2.1% | viability decrease (inhibition) [8] 8.5%
active: tube area decrease [4] 56.8%
0.4%: nuclear beta-catenin stimulation ([1]; stimulation, at 2 µM)

CCCC(CCC)C(N)=O
inactive: nuclear beta-catenin stimulation ([1]; at 10 µM) -0.9% | insulin secretion stimulation [2] 2% | viability decrease [3] 1.8% | tube area decrease [4] -17.7% | GLP1 secretion stimulation [5] 16.4% | inhibition of viability [6] 16.3% | viability decrease (inhibition) [7] 25.7% | viability decrease (inhibition) [8] 22.3%
-1%: nuclear beta-catenin stimulation ([1]; stimulation, at 2 µM)

C=CCN1CCc2nc(N)sc2CC1
inactive: nuclear beta-catenin stimulation ([1]; at 10 µM) 0.7% | insulin secretion stimulation [2] -0.5% | viability decrease [3] -5.1% | tube area decrease [4] 7.1% | GLP1 secretion stimulation [5] 0.8% | inhibition of viability [6] -4% | viability decrease (inhibition) [7] 2.6% | viability decrease (inhibition) [8] -3.4%
1%: nuclear beta-catenin stimulation ([1]; stimulation, at 2 µM)

Cc1ccc(S(=O)(=O)NC(=O)NC2CCCC2)cc1
inactive: nuclear beta-catenin stimulation ([1]; at 10 µM) 0.2% | insulin secretion stimulation [2] 15.2% | viability decrease [3] -1.25% | tube area decrease [4] -10.7% | GLP1 secretion stimulation [5] -0.4% | inhibition of viability [6] -18.5% | viability decrease (inhibition) [7] 44.9% | viability decrease (inhibition) [8] 9.95%
0.6%: nuclear beta-catenin stimulation ([1]; stimulation, at 2 µM)

c1ccc2sc(SN3CCOCC3)nc2c1
active: viability decrease (inhibition) [7] 110%
2.1%: nuclear beta-catenin stimulation ([1]; stimulation, at 2 µM)
inactive: nuclear beta-catenin stimulation ([1]; at 10 µM) 0.5% | insulin secretion stimulation [2] -2.6% | viability decrease [3] 2.05% | tube area decrease [4] 18.9% | GLP1 secretion stimulation [5] -0.9% | inhibition of viability [6] -10.4% | viability decrease (inhibition) [8] 6.4%

CC(C)CCCC(C)CCCC(C)CCCCC(C)CCCC(C)CCCC(C)C (stereo not given)
inactive: nuclear beta-catenin stimulation ([1]; at 10 µM) -1.2% | insulin secretion stimulation [2] -1.6% | viability decrease [3] -26.9% | tube area decrease [4] 4.8% | GLP1 secretion stimulation [5] -2.5% | inhibition of viability [6] -10.1% | viability decrease (inhibition) [7] 22.4% | viability decrease (inhibition) [8] -26.5%
-0.8%: nuclear beta-catenin stimulation ([1]; stimulation, at 2 µM)

CN(C)CCOC(c1ccccc1)c1ccc(Br)cc1 (stereo not given)
5.4%: nuclear beta-catenin stimulation ([1]; stimulation, at 2 µM)
active: insulin secretion stimulation [2] 95% | viability decrease (inhibition) [7] 55.5%
inactive: nuclear beta-catenin stimulation ([1]; at 10 µM) 4.6% | viability decrease [3] -92.2% | tube area decrease [4] -4.6% | GLP1 secretion stimulation [5] 12.6% | inhibition of viability [6] 29.9% | viability decrease (inhibition) [8] 5.7%

CCN(CC)CCOc1ccc(C(O)(Cc2ccc(Cl)cc2)c2ccc(C)cc2)cc1 (stereo not given)
active: viability decrease [3] 101% | tube area decrease [4] 107% | GLP1 secretion stimulation [5] 31.5% | inhibition of viability [6] 102% | viability decrease (inhibition) [7] 122% | viability decrease (inhibition) [8] 101%
inactive: nuclear beta-catenin stimulation ([1]; at 10 µM) 8.8% | insulin secretion stimulation [2] 0.1%
1.9%: nuclear beta-catenin stimulation ([1]; stimulation, at 2 µM)

Cc1c(F)cc2c(=O)c(C(=O)O)cn3c2c1CCC3C (stereo not given)
inactive: nuclear beta-catenin stimulation ([1]; at 10 µM) 1.9% | insulin secretion stimulation [2] -1.9% | viability decrease [3] -181% | tube area decrease [4] -28% | GLP1 secretion stimulation [5] 1.5% | inhibition of viability [6] 0.65% | viability decrease (inhibition) [7] -16.3% | viability decrease (inhibition) [8] -3%
1.5%: nuclear beta-catenin stimulation ([1]; stimulation, at 2 µM)

C[N+](C)(CCOc1ccccc1)Cc1cccs1
1.1%: nuclear beta-catenin stimulation ([1]; stimulation, at 2 µM)
inactive: nuclear beta-catenin stimulation ([1]; at 10 µM) -0.3% | insulin secretion stimulation [2] 2.65% | viability decrease [3] 22.9% | tube area decrease [4] -14.7% | GLP1 secretion stimulation [5] -1.6% | inhibition of viability [6] 27.5% | viability decrease (inhibition) [7] -11.3% | viability decrease (inhibition) [8] 1.8%

Cc1oc(-c2ccccc2)nc1CCC(=O)c1ccc(CC2SC(=O)NC2=O)cc1 (stereo not given)
active: viability decrease [3] 97.3% | inhibition of viability [6] 95.4% | viability decrease (inhibition) [7] 120% | viability decrease (inhibition) [8] 96.5%
-0.4%: nuclear beta-catenin stimulation ([1]; stimulation, at 2 µM)
inactive: nuclear beta-catenin stimulation ([1]; at 10 µM) 3.2% | insulin secretion stimulation [2] 3.5% | tube area decrease [4] 9.6% | GLP1 secretion stimulation [5] 12.7%

CCN1CCCC1CN (stereo not given)
1.8%: nuclear beta-catenin stimulation ([1]; stimulation, at 2 µM)
inactive: nuclear beta-catenin stimulation ([1]; at 10 µM) 1.1% | insulin secretion stimulation [2] 4.8% | viability decrease [3] 39.7% | tube area decrease [4] -0.3% | GLP1 secretion stimulation [5] 3.1% | inhibition of viability [6] 32.2% | viability decrease (inhibition) [7] 43.3% | viability decrease (inhibition) [8] 12.4%
